Bioassay records: PubChem BioAssay, National Center for Advancing Translational Sciences (NCATS)
BLM helicase inh: inhibitors of human Bloom syndrome helicase BLM. P54132. recombinant BLM DNA unwinding, fluorescence dequenching. Potency, µM (titrated, usually from 56.1 µM), for the others: top-dose activity change, negative = inhibition, most hits filed as inhibitors. hit rate 0.2% among 350,000. AID 2528;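 also: plate controls were vehicle for no effect and no enzyme for full effect; nearly all actives have a fitted effect of over 35% in size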
APEX1 inh: inhibitors of human APE1 endonuclease | Potency, µM (doses to about 65.8 µM), for the others: top-dose activity change, negative = inhibition, most hits filed as inhibitors | AID 2517 | hit rate 0.35% among 350,000 | recombinant APE1, TAMRA/BHQ-2 abasic DNA cleavage fluorescence;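 also: plate controls were vehicle for no effect and reference inhibitor for full effect; nearly all actives have a fitted effect of over 55% in size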
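Endonuclease cleavage of a quenched abasic-site DNA duplex (50 nM) by APE1 (0.75 nM) was tracked by TAMRA dequenching. Compounds were preincubated with enzyme 15 min at room temperature; data normalized to buffer-only and DMSO wells plus NSC13755 control.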
L3MBTL1 block: inhibitors of human L3MBTL1. Q9Y468. AlphaScreen L3MBTL1–H3K9me1 peptide binding. Potency, µM (top dose mostly 57.1 µM), for inactives: at the highest dose activity, negative = inhibition, most hits filed as inhibitors. hit rate 0.66% among 230,000; also: nearly all actives have a fitted effect of over 60% in size
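AlphaScreen proximity signal between nickel-chelate acceptor and streptavidin donor beads (final 10 ug/mL) reports binding of 50 nM L3MBTL1 to 75 nM biotin-H3 K9me1 peptide; complex incubated with compounds 30 min at room temperature; cefsulodin titration as control.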
RECQ1 helicase: blocks DNA unwinding by human RECQ1; P46063; RECQ1 DNA unwinding, red fluorescence kinetic read; Potency, µM (series often up to 57.3 µM), without a hit: at the highest dose activity, negative = inhibition, most hits filed as inhibitors; hit rate 0.54% among 240,000; AID 2549;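 also: plate controls were vehicle for no effect and no enzyme for full effect; nearly all actives have a fitted effect of over 30% in size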
Target sequence (P46063 whole entry, looked up): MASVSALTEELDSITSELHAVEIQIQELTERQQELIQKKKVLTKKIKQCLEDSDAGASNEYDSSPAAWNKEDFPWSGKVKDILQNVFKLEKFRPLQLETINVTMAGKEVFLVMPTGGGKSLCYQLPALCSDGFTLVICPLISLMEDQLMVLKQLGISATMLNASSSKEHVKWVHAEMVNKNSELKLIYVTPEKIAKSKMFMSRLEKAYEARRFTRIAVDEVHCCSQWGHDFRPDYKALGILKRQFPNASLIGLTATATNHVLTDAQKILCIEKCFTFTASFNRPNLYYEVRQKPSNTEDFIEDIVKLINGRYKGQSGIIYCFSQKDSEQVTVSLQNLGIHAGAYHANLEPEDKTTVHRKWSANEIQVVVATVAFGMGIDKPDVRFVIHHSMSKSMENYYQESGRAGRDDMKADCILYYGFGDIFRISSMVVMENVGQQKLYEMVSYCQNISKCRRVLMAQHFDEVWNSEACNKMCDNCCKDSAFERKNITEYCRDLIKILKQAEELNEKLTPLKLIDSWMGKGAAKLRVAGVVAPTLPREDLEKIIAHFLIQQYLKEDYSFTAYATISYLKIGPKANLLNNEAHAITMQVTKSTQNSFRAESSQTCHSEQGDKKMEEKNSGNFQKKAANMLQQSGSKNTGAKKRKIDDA
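RECQ1T1 50 nM; forked duplex (20 bp + 30-nt ss tails) 200 nM, ATP 2 mM final; pH 8.0, 2 mM MgCl2, 2.5 ug/ml poly(dI-dC); 15 min compound preincubation; discontinuous kinetic read over 2 h at RT.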
An asterisk follows results filed as active; i = inactive; ? = inconclusive; · = no result shown; [ ] = another dose, or the depositor's remark. Only some compounds are listed: those with a hit (about 0.78% of all), similar ones and a draw of the others. Calls follow the shape of the dose curve; as a rule, active = well fitted curve in the direction sought with a large enough effect; inconclusive = small, poorly fitted or top-dose-only effect, or another doubt; inactive = no such curve, though single readings can be large; an effect the other way counts as inactive or inconclusive. Unless noted, % is scaled to controls: 0 for no effect and ±100 for the full control effect; potency is read from the fitted curve at half-maximal effect.

SMILES	BLM helicase inh	APEX1 inh	L3MBTL1 block	RECQ1 helicase
Cc1ccc(NC(=O)CN2C(=O)N/C(=C/c3cc(C)n(-c4ccc(C(=O)O)cc4)c3C)C2=O)cc1	-6%	?	·	40µM*
O=C(N/N=C/c1ccc[nH]1)c1ccc(COc2cccc3cccnc23)cc1	-5%	6%	-9%[2.29 µM]	i
O=C(N/N=C/c1ccc([N+](=O)[O-])o1)c1cc2ccccc2o1	-14%	?	·	-10%
CN(C)S(=O)(=O)c1cccc(NC(=S)N/N=C/c2cc(Br)ccc2O)c1	4%	1%	10µM*	-16%
O=[N+]([O-])c1cc(Cl)c2cccnc2c1O	1%	-12%	32µM*	i
COc1cc(C)c2c(c1C=O)Oc1c(c(C)c(O)c3c1C(O)OC3=O)OC2=O (configuration not stated)	-2%	13µM*	?	14µM*
COc1ccc(-c2nnc3n2N=C(c2ccc(OC)cc2OC)CS3)cc1	5%	-10%	·	15%
COc1ccc2[nH]c(=O)c(CN(C3CCCCC3)C(c3nnnn3Cc3ccco3)C(C)C)cc2c1 (configuration not stated)	-20%	-1%	?	28µM*
CNCc1ccccc1Sc1ccc(O)c(O)c1	-2%	32µM*	?	?
Cc1cc(C(=O)NNC(=O)/C=C/c2ccco2)c(C)o1	·	-32%	7.9µM*	·
Cc1cc(C(=O)Nc2nc(-c3ccccn3)cs2)ccc1[N+](=O)[O-]	-4%	0%	·	-9%
O=C(OC1CCCCC1)c1ccc2c(c1)C1C=CCC1C(C(=O)O)N2 (configuration not stated)	16µM*	?	3.2µM*	7.9µM*
O=C(COC(=O)c1cc2c(s1)CCCC2)Nc1ccc(Cl)cn1	-2%	3%	-1%	-4%
CNC(C)[C@@H]1CC[C@@H](N)[C@@H](O[C@H]2[C@H](O)[C@@H](O[C@H]3OC[C@](C)(O)[C@H](NC)[C@H]3O)[C@H](N)C[C@@H]2N)O1 (some centres not stated)	·	3%[21 µM]	·	·
O=C(NCc1ccc(/C=c2\sc3n(c2=O)CCN=3)o1)C(=O)Nc1ccccc1	3%	17%	25µM*	25%
Cn1nnnc1N=N/C(=N/Nc1ccccc1)c1ccccc1	-3%	3%	2.8µM*	-10%
COc1ccc(CC(=O)Nc2ccc(C(=O)NC(C)(C)C)cc2)cc1OC	-4%	1%	10%	-11%
S=C([S-])NCCNC(=S)[S-].[Zn+2]	·	16µM*	·	32µM*
Fc1ccc(CNc2nc3ccc(Cl)cc3n3nnnc23)cc1	-2%	·	·	·
Cc1nc2ccc(N=NC3=C(O)CC(C)(C)CC3=O)cc2s1	0%	1%	-5%	0%
CC12C=C(/C=C/C=C/c3ccco3)C(C)(C1)C(/C=C/c1ccco1)CC2=O (configuration not stated)	-3%[12.4 µM]	?	·	1.4µM*
Cc1ccc(C(=O)CC(=O)c2ccc(C(C)(C)C)cc2)cc1	-3%	2%	22%	i
Cc1ccc(NC2=C/C(=N\S(=O)(=O)c3cccs3)c3ccccc3C2=O)c(C)c1	-11%	?	3.2µM*	-3%
CN(C)c1ccc(NC2=C([N+](=O)[O-])CS(=O)(=O)C2)cc1	-7%	-8%	·	20µM*
O=C(O)CCNc1ccc(NCCC(=O)O)c2c1C(=O)c1ccccc1C2=O	?	6.7µM*	·	·
SMILES	BLM helicase inh	APEX1 inh	L3MBTL1 block	RECQ1 helicase
C=CCNC(=O)c1cc([N+](=O)[O-])cc2c(=O)[nH]c(Nc3ccc(Cl)c(Cl)c3)nc12	-19%	7.9µM*	·	7.1µM*
Cc1ccc(S(=O)(=O)c2nc(NC3CCS(=O)(=O)C3)sc2Cl)cc1 (configuration not stated)	-10%	-3%	·	-13%
CC(C)c1ccc(NC(=O)C2CCCN(S(=O)(=O)c3ccc4[nH]c(=O)ccc4c3)C2)cc1 (configuration not stated)	-4%	·	·	·
CC(C)(C)n1ncc2c(=O)n(Cc3ccc(Cl)c(C(F)(F)F)c3)cnc21	·	-4%	·	·
Cc1ccc(C(=O)OCC(=O)NCc2ccccc2)cc1S(=O)(=O)N1CCCCC1	·	-2%	2%	·
Nc1ncc(O)c(N)n1	7%	-3%	·	-14%
COc1ccc(OC)c(-c2nnc3n2N=C(c2ccc(OC)c(O[C@H]4CCOC4)c2)CS3)c1	·	-5%	·	·
COc1ccc(N(CC(=O)NCc2ccco2)S(=O)(=O)c2ccc(C)cc2)cc1OC	-2%	-7%	·	·
CCCSS/C(CCO)=C(/C)N(C=O)Cc1cnc(C)nc1N	0%	·	·	·
CC(C)(C)n1ncc2c(=O)n(Cc3ccccc3SC(F)(F)F)cnc21	·	-5%	·	·
O=[N+]([O-])c1cc(/C=N/n2c(-c3ccncc3)n[nH]c2=S)ccc1Cl	-28%	-15%	-28%	4.5µM*
Cc1ccc(NC(=O)CN2C(=O)S/C(=C\c3cc(Cl)c(OCC(=O)O)c(Cl)c3)C2=O)cc1	?	7.5µM*	0%	·
COc1cccc(/C=N/NC(=O)C[n+]2ccccc2)c1O	-5%	-4%	16µM*	?
COc1ccc([C@]23Cc4cc(OC)c(OC)cc4C(O2)C2=C(CCCC2=O)O3)cc1	-11%[12.4 µM]	-21%[12.4 µM]	·	·
COCc1cc(=O)n2[nH]c(N)nc2n1	-5%	1%	·	-2%
Cc1cccc(Cn2ccn(Cc3ccc(Cl)cc3)c(=O)c2=O)c1	-5%	·	·	·
O=C(Oc1c(CN2CCOCC2)cc(Cl)c2cccnc12)c1ccccc1	-1%	9%	·	-4%
O=C(O)c1cccc(N2C(=O)c3cc([N+](=O)[O-])cc4cc([N+](=O)[O-])cc(c34)C2=O)c1	-13%	-45%	32µM*	·
CO[C@H]1C=CO[C@@]2(C)Oc3c(C)c(O)c4c(O)c(c5c(nc6cc(C)ccn65)c4c3C2=O)NC(=O)/C(C)=C\C=C[C@H](C)[C@H](O)[C@@H](C)[C@@H](O)[C@@H](C)[C@H](OC(C)=O)[C@@H]1C	·	-1%	·	·
O=C(O)c1ccccc1-c1c2cc(Br)c(=O)c(Br)c-2oc2c(Br)c(O)c(Br)cc12	28µM*	?	·	32µM*
CC(C)C(C)NC(=O)CSc1nc2scc(-c3ccco3)c2c(=O)n1-c1ccccc1 (configuration not stated)	-14%	-1%	·	i
CC(C)c1nnc(NC(=O)c2ccc(N3C(=O)CCC3=O)cc2)s1	0%	-4%	8%	5%
O=C(N/N=C/c1ccc(O)cc1O)C(=O)N/N=C/c1ccc(O)cc1O	-10%	-22%	0.71µM*	·
COC(=O)c1ccc(C(=O)OC)c(NC(=O)CSc2n[nH]c(N)n2)c1	·	-4%	5%	·
CCOc1ccccc1/C=C\c1nc(O)c([N+](=O)[O-])c(=O)[nH]1	-5%	5%	·	·
SMILES	BLM helicase inh	APEX1 inh	L3MBTL1 block	RECQ1 helicase
CC1CCN(S(=O)(=O)c2ccc3c(c2)CCC(=O)N3CC(=O)Nc2cccc(C#N)c2)CC1	-11%	4.7µM*	?	·
Cc1ccc(S(=O)(=O)Nc2ccc(N3CCOCC3)cc2)cc1	-1%	3%	·	1%
Cn1c2ccccc2c(=O)n2c(=O)c3ccccc3cc12	25µM*	?	-16%	0%
Cc1cc(NS(=O)(=O)c2ccc(NC(=O)Cc3cccs3)cc2)no1	-3%	-5%	?	19%
CC(=C\c1ccco1)/C=C1/SC(=S)N(CC(=O)O)C1=O	40%	-8%	40µM*	-1%
O=C(/C=C/c1ccc(O)c(O)c1)c1ccc(O[C@@H]2O[C@H](CO)[C@@H](O)[C@H](O)[C@H]2O)c(O)c1O	0%	?	·	-10%
COc1cc2cc(Oc3ccc4ccc(=O)oc4c3)c(=O)oc2cc1OC1OC(COC(=O)CC(C)(O)CC(=O)O)C(O)C(O)C1O (configuration not stated)	-9%	-3%	-7%	-3%
C/C(CCN1CCCCc2nc(C)c(C)cc21)=N\O[C@@H](C)CN1CCCc2nc(C)c(C)cc21	-3%[12.4 µM]	?	·	-5%[11.5 µM]
